{"source": "the supplement of paper PMC11060735", "note": "Several values for one entry are separate records, joined by “and”; a condition that tells them apart may be missing. Equal entries are not always repeated. Structures can show the parent of a compound that is named as a salt. ± gives the standard deviation of the averaged measurements. Whole data set: some 1,800 compounds, median “GFP- (p16Ink4a-) cell count relative to negative-control wells” near 0.99, cut for the lowest 2% near 0.5. This excerpt belongs to a sample that is enriched for the lowest values.", "data": [{"test_system": "mouse p16Ink4a+/- lung fibroblasts (INKBRITE, bleomycin-injured)", "experiment": "GFP- (p16Ink4a-) cell count relative to negative-control wells (fold of vehicle); higher = more p16Ink4a- cells surviving", "settings": "1 µM; 3 days", "values": [{"smiles": "COc1cc(N2CCC(N(C)C)CC2)ccc1Nc1ncc(Cl)c(Nc2ccccc2P(C)(C)=O)n1", "GFP-": 1.08}, {"smiles": "Clc1ccc(Nc2nnc(Cc3ccncc3)c3ccccc23)cc1", "note": "[Vatalanib]", "GFP-": 0.918}, {"smiles": "C=C1C(=O)O[C@@H]2/C=C(\\C)CC/C=C(\\C)CC[C@@H]12", "note": "[Costunolide]", "GFP-": 1.1}, {"smiles": "CCn1cc(C(=O)O)c(=O)c2ccc(C)nc21", "note": "[Nalidixic Acid]", "GFP-": 0.895}, {"smiles": "Cc1ccc(S(=O)(=O)/C=C/C#N)cc1", "GFP-": 0.854}, {"smiles": "CCC[C@@H]1C[C@@H](C(=O)N[C@H](C(C)Cl)[C@H]2O[C@H](SC)[C@H](O)[C@@H](O)[C@H]2O)N(C)C1", "note": "(stereo not given in full) [Clindamycin HCl]", "GFP-": "0.865 and 1.15"}, {"smiles": "Cc1c(CN2CCN(C(=O)[C@H](C)O)CC2)sc2c(N3CCOCC3)nc(-c3cnc(N)nc3)nc12", "GFP-": 0.612}, {"smiles": "CCn1cc(-c2ccnc3[nH]c(-c4cccc(CN(C)C)c4)cc23)c(-c2ccc(NC(=O)N(C)C)cc2)n1", "GFP-": "0.658 ± 0.17"}, {"smiles": "Nc1ccc(-c2ccc3ncc4ccc(=O)n(-c5cccc(C(F)(F)F)c5)c4c3c2)cn1", "note": "[Torin 2]", "GFP-": 0.456}, {"smiles": "CC(C)C1CCC(C(=O)N[C@H](Cc2ccccc2)C(=O)O)CC1", "note": "(stereo partly drawn) [Nateglinide]", "GFP-": 1.06}, {"smiles": "C#Cc1cccc(Nc2ncnc3cc(OCCOC)c(OCCO)cc23)c1", "GFP-": 0.823}, {"smiles": "O=C(Nc1ccccc1-c1cn2c(CN3CCNCC3)csc2n1)c1cnc2ccccc2n1", "GFP-": "0.752 and 0.432"}, {"smiles": "Cc1ccc(-n2nc(C)c(N=Nc3cccc(-c4cccc(C(=O)O)c4)c3O)c2O)cc1C", "note": "[Eltrombopag]", "GFP-": 0.82}, {"smiles": "Cc1ccc(NC(=O)c2ccc(CN3CCN(C)CC3)cc2)cc1Nc1nccc(-c2cccnc2)n1", "note": "[Imatinib, Imatinib Mesylate]", "GFP-": "1.04 and 0.966"}, {"smiles": "COC[C@H](NC(=O)c1cnc(C)s1)C(=O)N[C@@H](COC)C(=O)N[C@@H](Cc1ccccc1)C(=O)C1(C)CO1", "note": "(stereo partly drawn) [Oprozomib]", "GFP-": 0.381}, {"smiles": "C[N+](C)(C)CC(O)CC(=O)O", "note": "(stereo not drawn) [Carnitine Hydrochloride, Carnitine (dl) Hydrochloride]", "GFP-": 1.1}, {"smiles": "NC1(c2ccc(-c3nc4ccn5c(O)nnc5c4cc3-c3ccccc3)cc2)CCC1", "GFP-": 0.82}, {"smiles": "O=C1C[C@@H](c2ccc(O)cc2)Oc2cc(O)cc(O)c21", "note": "[Naringenin]", "GFP-": 0.938}, {"smiles": "CCN(CC)CC#CCOC(=O)C(O)(c1ccccc1)C1CCCCC1", "note": "(stereo not given) [Oxybutynin]", "GFP-": 0.971}, {"smiles": "COC(=O)Nc1nc2cc(C(=O)c3ccc(F)cc3)ccc2[nH]1", "note": "[Flubendazole]", "GFP-": 0.933}, {"smiles": "Nc1ccccc1NC(=O)c1ccc(CNc2nccc(-c3cccnc3)n2)cc1", "note": "[Mocetinostat]", "GFP-": "0.436 ± 0.22"}, {"smiles": "Cc1cc(NS(=O)(=O)c2ccc(N)cc2)no1", "note": "[Sulfamethoxazole]", "GFP-": 0.967}, {"smiles": "C[C@]12C=CC(=O)C=C1CC[C@H]1[C@@H]3C[C@@H](O)[C@](O)(C(=O)CO)[C@@]3(C)C[C@H](O)[C@@]12F", "note": "[Triamcinolone]", "GFP-": 0.986}, {"smiles": "CC(=O)O[C@]1(C(C)=O)CC[C@H]2[C@@H]3C[C@H](C)C4=CC(=O)C=C[C@]4(C)[C@@]3(F)[C@@H](O)C[C@@]21C", "note": "[Fluorometholone Acetate]", "GFP-": 1.14}, {"smiles": "COc1ccc(-c2ccc3cc(C(=O)O)ccc3c2)cc1C12CC3CC(CC(C3)C1)C2", "note": "[Adapalene]", "GFP-": 1.05}, {"smiles": "COc1ccc(-c2nc(N3CCOCC3)c3sc(CN(C)c4ncc(C(=O)NO)cn4)cc3n2)cn1", "note": "[Fimepinostat]", "GFP-": "0.491 ± 0.025"}, {"smiles": "CN(NC(=O)CC(=O)NN(C)C(=S)c1ccccc1)C(=S)c1ccccc1", "note": "[Elesclomol]", "GFP-": 0.277}, {"smiles": "Cc1nc(NC(=O)N2CCC[C@H]2C(N)=O)sc1-c1ccnc(C(C)(C)C(F)(F)F)c1", "GFP-": 0.875}, {"smiles": "COC(=O)[C@H](Cc1ccccc1)NC(=O)[C@@H](N)CC(=O)O", "note": "[Aspartame]", "GFP-": 0.966}, {"smiles": "NS(=O)(=O)c1cc2c(cc1Cl)NCNS2(=O)=O", "note": "[Hydrochlorothiazide]", "GFP-": 1.06}, {"smiles": "Cc1[nH]c2ccccc2c1CCNCc1ccc(/C=C/C(=O)NO)cc1", "note": "[Panobinostat]", "GFP-": "0.50294 ± 0.0002"}, {"smiles": "O=C(/C=C/c1ccc(CN(CCO)CCc2c[nH]c3ccccc23)cc1)NO", "note": "[Dacinostat]", "GFP-": "0.556 ± 0.066"}, {"smiles": "Cc1cc(=O)oc2cc(O)ccc12", "note": "[7-hydroxy-4-methyl-2H-chromen-2-one]", "GFP-": 1.08}, {"smiles": "CS(=O)(=O)OCCCCOS(C)(=O)=O", "note": "[Busulfan]", "GFP-": 0.83}, {"smiles": "Cc1cnc(Nc2ccc(N3CCN(C)CC3)cc2)nc1Nc1cccc(S(=O)(=O)NC(C)(C)C)c1", "GFP-": "0.779 ± 0.037"}, {"smiles": "Nc1ccccc1NC(=O)c1ccc(CNC(=O)OCc2cccnc2)cc1", "note": "[Entinostat]", "GFP-": "0.641 ± 0.022"}, {"smiles": "CC1CCN(CC[C@H]2CCCN2S(=O)(=O)c2cccc(O)c2)CC1", "GFP-": 0.862}, {"smiles": "CC1=C(C(=O)OC2CCCCC2)C(c2ccc([N+](=O)[O-])cc2)C2=C(O)CC(C)(C)CC2=N1", "note": "(stereo not given)", "GFP-": 0.82}, {"smiles": "CCOC(=O)[C@H](CCc1ccccc1)N[C@@H](C)C(=O)N1Cc2cc(OC)c(OC)cc2C[C@H]1C(=O)O", "note": "[Moexipril]", "GFP-": 0.982}, {"smiles": "CCOC(=O)c1c(CSc2ccccc2)n(C)c2cc(Br)c(O)c(CN(C)C)c12", "note": "[Arbidol HCl]", "GFP-": 0.933}, {"smiles": "CC(C)C[C@H](NC(=O)[C@H](Cc1ccccc1)NC(=O)c1cnccn1)B(O)O", "note": "[Bortezomib]", "GFP-": 0.294}, {"smiles": "COCC(=O)NC/C=C/c1ccc2ncnc(Nc3ccc(Oc4ccc(C)nc4)c(C)c3)c2c1", "GFP-": 1.06}, {"smiles": "CCNC(=O)c1[nH]nc(-c2cc(Cl)c(O)cc2O)c1-c1ccc(OC)cc1", "GFP-": 0.89}, {"smiles": "O=c1cc(N2CCOCC2)oc2c1ccc1ccccc12", "GFP-": 1.03}, {"smiles": "Cc1cc(NC(=O)Nc2ccc(N(C)C)cc2)c2cc(F)cc(F)c2n1", "GFP-": 1.15}]}]}
